Where “and” joins values, the source holds several entries; their conditions need not be identical. Identical values can stand only once. Results filed as inconclusive are left out. Calls of active or inactive are those of the source. Unless noted, calls follow the shape of the dose curve; as a rule, active = well fitted curve in the direction sought with a large enough effect; inconclusive = small, poorly fitted or top-dose-only effect, or another doubt; inactive = no such curve, though single readings can be large; an effect the other way counts as inactive or inconclusive.
Experiments:
[1] = Cell Viability - Hek293 (AID 427;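 active = compounds whose dose-response curve shows a full or clear partial loss of cell viability, called from curve shape rather than a numeric limit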;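 also: potency is read from the fitted curve at half-maximal effect; cells exposed to compound for 40 hours at 37 °C before reading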); details: qHTS
How it was run: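 qHTS, human embryonic kidney (adenovirus-transformed) cells; 40 hr cpd, 37 °C; CellTiter-Glo ATP luminescence. Norm: DMSO = 0, 100 uM tamoxifen = 100% inhibition. Hill-fit AC50.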

[2] = Cell Viability - N2a (AID 540); details: N2a mouse neuroblastoma cell viability; at 92.2 µM (top of the series);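 also: cells exposed to compound for 40 h at 37 °C; plate controls were DMSO alone for no effect and tamoxifen control for full effect; nearly all actives have a fitted effect of over 45% in size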
How it was run: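 First, 1500 N2a cells per well incubate 5 hr at 37 °C; next, compounds are added and incubated 40 hr at 37 °C; finally CellTiter-Glo is added and luminescence read after 20 min, with AC50 derived by Hill modeling.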

[3] = Cellular Toxicity (caspase-3) Hek293 (AID 664); details: HEK293 caspase-3 activation, DMSO = 0%, 100 µM tamoxifen = 100%; series mostly up to 92.2 µM;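 also: cells exposed to compound for 16 h at 37 °C before readout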
How it was run: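 Activation of caspase-3/7 is measured as increased luminescence from cleaved peptide-aminoluciferin substrate in HEK293 cells treated 16 hours at 37 °C. AC50 values come from Hill-equation fits of concentration-response data.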

[4] = Cell Viability - LYMP2-001 (AID 921); details: LYMP2-001 lymphoblastoid cell viability; series mostly up to 92.2 µM;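 also: cells exposed to compound for 24 h at 37 °C; 0% = DMSO only and full inhibition = tetraoctylammonium bromide control wells; nearly all actives have a fitted effect of over 70% in size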
How it was run: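 Steps: seed 2500 lymphoblastoid cells/well; 5 hr, 37 C; add compound; 24 hr, 37 C; CellTiter-Glo reagent, 30 min room temperature; read luminescence. Concentration-response modeled by Hill equation for AC50.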

[5] = MultiTox-Fluor Cytotoxicity Assay - LYMP1-003 - Live Cells (AID 962); details: LYMP1-003 lymphoblastoid cells, MultiTox-Fluor live-cell protease fluorescence; series mostly up to 92.2 µM;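 also: cells exposed to compound for 16 hours at 37 °C; 0% = DMSO only and full loss = 92 µM tetraoctylammonium bromide; cytotoxic hits lower the live-cell protease signal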
How it was run: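 Cells plated at 2500 per well and incubated 5 hr; compounds added and incubated 16 hr at 37 C; MultiTox-Fluor reagent added for 60 min at room temperature; fluorescence of liberated AFC measured at 405/510 nm.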

[6] = Cell Viability - LYMP1-003 - Assay at 40 hr (AID 964); details: LYMP1-003 lymphoblastoid viability; series mostly up to 92.2 µM; also: % is scaled to controls: 0 for no effect and ±100 for the full control effect; nearly all actives have a fitted effect of over 60% in size
How it was run: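 This qHTS cytotoxicity screen treats human lymphoblastoid cells (LYMP1-003) with compounds for 40 hr and quantifies cellular ATP via luciferase luminescence.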

[7] = Cell Viability - LYMP2-005 (AID 967); details: LYMP2-005 lymphoblastoid cell viability; series mostly up to 92.2 µM;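 also: cells exposed to compound for 24 h at 37 °C; plate controls were DMSO only for no effect and 92 µM tetraoctylammonium bromide control for full effect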
How it was run: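 Acute cytotoxicity is scored as a concentration-dependent drop in intracellular ATP in human lymphoblastoid LYMP2-005 cells after 24 h compound treatment. ATP is quantified by luciferase luminescence, and AC50 is derived by Hill-equation modelling.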

[8] = Cell Viability - LYMP2-011 (AID 969); details: LYMP2-011 lymphoblastoid cells viability; series mostly up to 92.2 µM;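 also: cells exposed to compound for 24 hours; 0% = DMSO only and full inhibition = 92 µM tetraoctylammonium bromide; nearly all actives have a fitted effect of over 60% in size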
How it was run: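 Acute toxicity is scored as a concentration-dependent drop in intracellular ATP of a human lymphoblastoid line after 24 hr treatment. Values are AC50s modeled with the Hill equation.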

[9] = Cell Viability - LYMP2-017 (AID 972); details: LYMP2-017 lymphoblastoid cell viability; series mostly up to 92.2 µM;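 also: cells exposed to compound for 24 hours at 37 °C; % is scaled to controls: 0 for no effect and ±100 for the full control effect; nearly all actives have a fitted effect of over 55% in size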
How it was run: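 Steps: plate 2500 lymphoblastoid cells per well; incubate 5 hr at 37 C; add compound across a concentration series and incubate 24 hr at 37 C; add CellTiter-Glo and read luminescence after 30 min at room temperature; fit Hill curves for AC50.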

[10] = Cell Viability - LYMP2-019 (AID 973); details: LYMP2-019 lymphoblastoid cell line viability; series mostly up to 92.2 µM;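 also: cells exposed to compound for 24 h at 37 °C; 0% = DMSO alone and full effect = 92 µM tetraoctylammonium bromide; nearly all actives have a fitted effect of over 55% in size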
How it was run: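 Cells plated at 2500/well and allowed 5 hr at 37 C before compound addition. After 24 hr incubation, CellTiter-Glo reagent was added, plates sat 30 min at room temperature, and luminescence was recorded.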

[11] = Cell Viability - LYMP2-023 (AID 975); details: LYMP2-023 lymphoblastoid cell viability; series mostly up to 92.2 µM;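 also: cellular ATP measured by luciferase luminescence as viability proxy; cells exposed to compound for 24 hours at 37 °C; plate controls were DMSO only for no effect and 92 µM tetraoctylammonium bromide control for full effect; nearly all actives have a fitted effect of over 55% in size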
How it was run: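 Concentration-dependent drop in intracellular ATP measures acute cytotoxicity in a human lymphoblastoid line treated for 24 hours in complete culture medium. AC50 values are taken from Hill-equation fits of qHTS data.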

[12] = Cell Viability - LYMP2-010 (AID 981); details: LYMP2-010 lymphoblastoid cell viability, qHTS; series mostly up to 92.2 µM;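 also: cells exposed to compound for 24 hours at 37 °C; % is scaled to controls: 0 for no effect and ±100 for the full control effect; nearly all actives have a fitted effect of over 55% in size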
How it was run: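 Acute toxicity is scored as a concentration-dependent loss of cellular ATP in human lymphoblastoid cells after 24 hr compound exposure in complete medium. Tetraoctylammonium bromide is the positive control.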

[13] = Cell Viability - LYMP2-016 (AID 984); details: LYMP2-016 lymphoblastoid cell viability, qHTS; series mostly up to 92.2 µM
How it was run: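 Cells were seeded at 2500 per well and rested 5 hr before a 24 hr compound exposure at 37 C. Viability was then gauged as cellular ATP by luciferase luminescence, with AC50 values fitted to the Hill equation.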

[14] = Cell Viability - LYMP2-018 (AID 985); details: LYMP2-018 lymphoblastoid cells, viability (qHTS); series mostly up to 92.2 µM;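 also: plate controls were DMSO only for no effect and tetraoctylammonium bromide at 92 µM for full effect; nearly all actives have a fitted effect of over 50% in size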
How it was run: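 Acute cytotoxicity is scored as a concentration-dependent drop in intracellular ATP after 24 hr exposure of the lymphoblastoid line in complete culture medium, measured by luciferase luminescence. Potency is expressed as AC50 from Hill modelling.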

[15] = Cell Viability - LYMP2-020 (AID 986); details: series mostly up to 92.2 µM
How it was run: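 Acute cytotoxicity in a human lymphoblastoid line is scored as a concentration-dependent fall in cellular ATP after 24 hr at 37 C in complete medium. The positive control is tetraoctylammonium bromide, and potency is given as Hill-fit AC50.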

[16] = Cell Viability - LYMP2-022 (AID 987); details: LYMP2-022 lymphoblastoid cell viability; series mostly up to 92.2 µM
How it was run: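 Acute toxicity in a human lymphoblastoid line is scored as decreased intracellular ATP after 24 hr compound treatment at 37 C. ATP is measured by CellTiter-Glo luminescence; curves are fitted with the Hill equation to give AC50.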

[17] = Cell Viability - LYMP2-026 (AID 989); details: LYMP2-026 lymphoblastoid cell viability, qHTS; series mostly up to 92.2 µM;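 also: cells exposed to compound for 24 h at 37 °C; % is scaled to controls: 0 for no effect and ±100 for the full control effect; nearly all actives have a fitted effect of over 50% in size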
How it was run: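 Concentration-dependent loss of intracellular ATP in human lymphoblastoid cells after 24 hr at 37 C, quantified by luciferase luminescence. AC50 derived from standard Hill equation.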

[18] = Cell Viability - LYMP1-002 - Assay at 40 hr (AID 994); details: LYMP1-002 lymphoblastoid cell viability; series mostly up to 92.2 µM;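 also: 0% = DMSO only and full inhibition = 92 µM tetraoctylammonium bromide; nearly all actives have a fitted effect of over 60% in size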
How it was run: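 Viability in the human lymphoblastoid line was measured as intracellular ATP via CellTiter-Glo after 40 hr compound exposure. Tetraoctylammonium bromide served as positive control.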

[19] = molecular target: Thyroid hormone receptor beta (Homo sapiens) (UniProt P10828); assay: qHTS assay for small molecule antagonists of thyroid hormone receptor beta signaling (AID 588547; active = well fitted inhibition curve with a large enough effect in the signal ratio, with a control signal flat, not every such curve was filed as active; the % refers to the signal ratio;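 also: cells stimulated with 0.4 nM T3 agonist during compound exposure; % is scaled to controls: 0 for no effect and ±100 for the full control effect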); details: TR-UAS-bla HEK293, beta-lactamase ratio, antagonist mode, 18 h
Sequence of Thyroid hormone receptor beta (Homo sapiens) (P10828 whole entry, looked up): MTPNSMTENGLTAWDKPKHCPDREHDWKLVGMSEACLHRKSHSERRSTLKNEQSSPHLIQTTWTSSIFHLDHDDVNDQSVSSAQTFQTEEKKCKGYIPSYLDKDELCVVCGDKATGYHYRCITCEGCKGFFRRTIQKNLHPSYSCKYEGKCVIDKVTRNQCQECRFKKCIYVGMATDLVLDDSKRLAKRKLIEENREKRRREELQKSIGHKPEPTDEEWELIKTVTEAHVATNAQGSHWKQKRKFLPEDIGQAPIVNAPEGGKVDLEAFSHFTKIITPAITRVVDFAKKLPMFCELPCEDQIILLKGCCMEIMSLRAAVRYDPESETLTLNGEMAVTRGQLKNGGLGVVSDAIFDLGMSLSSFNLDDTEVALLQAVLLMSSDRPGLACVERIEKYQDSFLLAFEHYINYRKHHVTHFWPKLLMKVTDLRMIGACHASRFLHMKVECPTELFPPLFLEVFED
How it was run: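 TR-UAS-bla GripTite HEK293 cells in 2% charcoal/dextran FBS medium; compounds 0.59 nM to 92 uM with T3 at 0.4nM final, 18 h at 37 C. Beta-lactamase read by CCF4 fluorescence (460/530 nm); Hill fits gave IC50 and efficacy.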

[20] = qHTS assay for small molecule disruptors of the mitochondrial membrane potential - 5 hr assay (AID 651755; calls by dose curve; also: % is scaled to controls: 0 for no effect and ±100 for the full control effect; nearly all actives have a fitted effect of over 40% in size); details: JC-1-type ratio dye; series mostly up to 92.2 µM
How it was run: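 HepG2 cells (2,000/well), attached overnight, exposed to compound 5 hr at 37C, then Mito-MPS dye 30 min. Fluorescence read for monomers (490/535 nm) and aggregates (540/590 nm).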

Nc1ccc(Br)cc1
inactive: Potency [1] > 92 µM | activity change, negative = cytotoxicity [2] -2.5% | outcome [3] | Potency [4] | Potency [5] | Potency [6] | Potency [7] | Potency [8] | Potency [9] | Potency [10] | Potency [11] | Potency [12] | Potency [13] | Potency [14] | Potency [15] | Potency [16] | Potency [17] | Potency [18] | activity change % (negative = inhibition) [19] -8.18% | Potency [20]

CCCSC(=O)Cl
inactive: Potency [1] > 92 µM | activity change, negative = cytotoxicity [2] -16.5% | outcome [3] | Potency [4] | Potency [5] | Potency [6] | Potency [7] | Potency [8] | Potency [9] | Potency [10] | Potency [11] | Potency [12] | Potency [13] | Potency [14] | Potency [15] | Potency [16] | Potency [17] | Potency [18] | activity change % (negative = inhibition) [19] -14.3% | Potency [20]

C=C(C)C#N
inactive: Potency [1] > 92 µM | activity change, negative = cytotoxicity [2] 1.28% | outcome [3] | Potency [5] | Potency [6] | Potency [7] | Potency [8] | Potency [11] | Potency [12] | Potency [14] | Potency [15] | Potency [18] | activity change % (negative = inhibition) [19] -13.7% and -1.19%

O=C(Cl)C(Cl)(Cl)Cl
inactive: Potency [1] > 92 µM | activity change, negative = cytotoxicity [2] 4.93% | outcome [3] | Potency [4] | Potency [5] | Potency [6] | Potency [7] | Potency [8] | Potency [9] | Potency [10] | Potency [11] | Potency [12] | Potency [13] | Potency [14] | Potency [15] | Potency [16] | Potency [17] | Potency [18] | activity change % (negative = inhibition) [19] -5.79% | Potency [20]

Cc1ccc([N+](=O)[O-])cc1C
inactive: Potency [1] > 92 µM | activity change, negative = cytotoxicity [2] -25% | outcome [3] | Potency [4] | Potency [5] | Potency [6] | Potency [7] | Potency [8] | Potency [9] | Potency [10] | Potency [11] | Potency [12] | Potency [13] | Potency [14] | Potency [15] | Potency [16] | Potency [17] | Potency [18] | activity change % (negative = inhibition) [19] 13% and 10.3% | Potency [20]

C1CCC2CCCCC2C1 (stereo not drawn)
inactive: Potency [1] > 92 µM | activity change, negative = cytotoxicity [2] 2.93% | outcome [3] | Potency [4] | Potency [5] | Potency [6] | Potency [7] | Potency [8] | Potency [9] | Potency [10] | Potency [11] | Potency [12] | Potency [13] | Potency [14] | Potency [15] | Potency [16] | Potency [17] | Potency [18] | activity change % (negative = inhibition) [19] 10.1% | Potency [20]

CC(Cl)Cl
inactive: Potency [1] > 92 µM | activity change, negative = cytotoxicity [2] -11.1% | outcome [3] | Potency [4] | Potency [5] | Potency [6] | Potency [7] | Potency [8] | Potency [9] | Potency [10] | Potency [11] | Potency [12] | Potency [13] | Potency [14] | Potency [15] | Potency [16] | Potency [17] | Potency [18] | activity change % (negative = inhibition) [19] -1.63% | Potency [20]

Source: PubChem BioAssay (NCATS)
